Six molecules from PubChem BioAssay can be followed below.

Structures are written as SMILES. Several values for one entry are separate records, joined by “and”; a condition that tells them apart may be missing. Equal values may be shown once. Where a structure was tested more than once in an assay, its records may differ in their call. Activity calls are given as the source filed them.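 The calls were made as follows: active = normalized viability below 100% at a tested concentration; inactive = the rest.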

The nature of the first assay: ovarian cancer cell viability with rucaparib, profiling panel, oncology-focused library, rucaparib conditional (AID 1508598). The note with it: patient-derived ovarian cancer cells, CellTiter-Glo viability, 144 h; at 0.0781 µM; OCI-C5x cells; without rucaparib; stronger effect = lower value. A general note: ATP-based viability assays read luminescence as a measure of living cells.
With `Cc1ccc(NC(=O)c2ccc(CN3CCN(C)CC3)cc2)cc1Nc1nccc(-c2cccnc2)n1`, the viability (in general, a read-out of living cells in per cent, often relative to untreated cells) was 115% (inactive) and 101% (inactive).

As to `O=NN(CCCl)C(=O)NC1CCCCC1`, the viability was 121% (inactive).

On to `O=c1c(O)c(-c2ccc(O)c(O)c2)oc2cc(O)cc(O)c12`, for which the viability is 125% (inactive).

In the case of `COc1cc2c(N3CCN(C(=O)Nc4ccc(OC(C)C)cc4)CC3)ncnc2cc1OCCCN1CCCCC1`, the viability was 105% (inactive).

Consider `COC(=O)Nc1nc2ccc(C(=O)c3cccs3)cc2[nH]1`, for which the viability is 69.2% (active).

On to `CN(Cc1cnc2nc(N)nc(N)c2n1)c1ccc(C(=O)N[C@@H](CCC(=O)O)C(=O)O)cc1`, for which the viability is 35.7% (active).

The same assay, now with this note: patient-derived ovarian cancer cells, CellTiter-Glo viability, 144 h; at 0.0781 µM; OCI-P5x cells; with rucaparib 20 µM; stronger effect = lower value; 100% = cells with rucaparib alone.
For the molecule `Cc1ccc(NC(=O)c2ccc(CN3CCN(C)CC3)cc2)cc1Nc1nccc(-c2cccnc2)n1`, the viability was 95% (active) and 100% (inactive).

Turning to `O=NN(CCCl)C(=O)NC1CCCCC1`, the viability is 97.7% (active).

For `O=c1c(O)c(-c2ccc(O)c(O)c2)oc2cc(O)cc(O)c12`, the viability is 105% (inactive).

Regarding `COc1cc2c(N3CCN(C(=O)Nc4ccc(OC(C)C)cc4)CC3)ncnc2cc1OCCCN1CCCCC1`, the viability was 115% (inactive).

Take `COC(=O)Nc1nc2ccc(C(=O)c3cccs3)cc2[nH]1`: the viability was 62.5% (active).

Turning to `CN(Cc1cnc2nc(N)nc(N)c2n1)c1ccc(C(=O)N[C@@H](CCC(=O)O)C(=O)O)cc1`, the viability is 110% (inactive).
